Data from PubChem BioAssay AID2685 (National Center for Advancing Translational Sciences (NCATS), 2010).
Hit rate of the full screen: of about 320,000 compounds, about 2,100 (0.66%) were called active. Not shown: some 53% with an inconclusive outcome. The call rests on the fitted dose curve; in most records, active means well fitted inhibition curve with a large enough effect in the signal ratio, with a control signal flat (not every such curve was filed as active); inconclusive means small, poorly fitted or top-dose-only effect, or effect the other way, or a change in a side signal; inactive means flat fitted curve, though single readings scatter; the % refers to the signal ratio. The full list was thinned out, with actives kept by preference.

assay: qHTS Assay for Lipid Storage Modulators in Drosophila S3 Cells; conditions: BODIPY lipid droplet fluorescence, 18-24 h, cells fed with added oleic acid; cell number change: measured here: cell count max response; series mostly up to 46.1 µM;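 on cell number change: cells counted by Cell Tracker Red CMTPX staining in the red channel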
In short: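 Laser-scanning cytometry quantifies lipid droplet accumulation (500–530 nm total intensity; droplet/cell object ratio) in oleic acid-fed (400 uM added) Drosophila S3 cells treated with a concentration series. 20 uM Triacsin C defined 100% inhibition.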
Potency means the concentration at half of the fitted maximal effect.

Compound | Potency | cell number change [%] | outcome
CC1Sc2ccc(S(=O)(=O)NCCc3ccc(S(N)(=O)=O)cc3)cc2NC1=O (configuration not stated) | 2.59 µM (active) | -0.885 | 
CCCCOc1ccc(C(=O)N2CCNC(=O)C2CC(=O)OC(C)C)cc1 (configuration not stated) | inactive | 7.09 | 
COc1ccccc1C1NC(=O)NC(C)=C1C(C)=O (configuration not stated) | 14.6 µM (active) | 6.66 | 
CC(C)(C)Cc1nnc(NS(=O)(=O)c2ccc(F)cc2)s1 | 0.0517 µM (active) | -2.36 | 
COc1ccc(-c2cc(C(=O)NN)[nH]n2)cc1OC | inactive | 0.0556 | 
CCOC(=O)N1CCN(C(=O)CCCn2c(=S)[nH]c3ccsc3c2=O)CC1 | inactive | -21.6 | 
Cc1c(OC(C)C(=O)NCCCN2CCOCC2)ccc2c3c(c(=O)oc12)CCCC3 (configuration not stated) | inactive | 8.4 | 
Cc1[nH]c(C)c(S(=O)(=O)NCCc2ccccc2)c1C(=O)N1CCCC1 | inactive | 13.4 | 
O=C(CN1C(=O)NC2(CCc3ccccc32)C1=O)c1ccccc1 (configuration not stated) | inactive | 29.9 | 
COCc1nnc(NS(=O)(=O)c2c(C)cc(C)cc2C)s1 | 18.4 µM (active) | -24.8 | 
COC(=O)c1cc(NS(=O)(=O)c2ccc(N3CCCCC3)c([N+](=O)[O-])c2)cc(C(=O)OC)c1 | inactive | -2.76 | 
CCC(C)(C)n1nnnc1C(c1ccccc1)N1CCN(C2CCCC2)CC1 (configuration not stated) | inactive | -10.2 | 
N=c1c(C(=O)NCC2CCCO2)cc2c(=O)n3ccccc3nc2n1C1CCCCC1 (configuration not stated) | inactive | -7.39 | 
CC(=O)Nc1ccc(NC(=O)c2cc(-n3cnnc3)ccc2Cl)cc1 | inactive |  | 
CNC(C)C#Cc1ccc2oc3cccc(OC)c3c(=O)c2c1 (configuration not stated) | inactive | 16.5 | 
COc1ccc(N(CC(=O)N/N=C/c2cc3ccc(OC)cc3nc2Cl)S(=O)(=O)c2ccccc2)cc1 | inactive | 5.98 | 
C=CCn1c(C)c(C(C)=O)c(N2CCOCC2)nc1=S | 23.1 µM (active) | -4.96 | 
CCCn1c(-c2cccc(F)c2)nc2c1c(=O)[nH]c(=O)n2Cc1ccccc1 | inactive | 13.3 | 
CCCN(CCC(=O)Nc1ccccc1F)CC1CC1 | inactive | 22.5 | 
CC(=O)c1sc2nsc(SCCN3CCCC3)c2c1N | inactive | 7.13 | 
NC(=O)Cn1cc(C(=O)C(=O)N2CCOCC2)c2ccccc21 | inactive | -8.62 | 
Cc1ccc(C(=O)Nc2cc3c(cc2N2CCCCC2)n(C)c(=O)n3C)cc1 | inactive | -8.73 | 
COc1ccccc1C(=O)Nc1cccc(N(C)S(C)(=O)=O)c1 | inactive | -2.55 | 
Cc1ccc2oc(C(=O)N3CCC(C(N)=O)(N4CCCCC4)CC3)c(C)c2c1 | 18.4 µM (active) | -4.2 | 
CCC1CCCCN1C(=O)c1sc2nc(C)nc(N(CC)CC)c2c1C (configuration not stated) | inactive | 9.48 | 

Compound | Potency | cell number change [%] | outcome
CCOC(=O)[C@H]1[C@H]2COc3ccc(Cl)cc3[C@@H]2N2C(=O)c3ccccc3NC(=O)[C@@]12C | inactive | -17 | 
CCc1cc(C(=O)N2CCN(S(=O)(=O)c3cc(C)ccc3C)CC2)sc1C | 20.6 µM (active) | -8.23 | 
C[C@@H](NC(=O)c1nc[nH]c1C(=O)N[C@@H](Cc1ccccc1)C(=O)OCc1ccccc1)c1ccccc1 | inactive | -24.1 | 
COc1ccc(S(=O)(=O)N2CCCC2C(=O)Nc2ccc(C(C)=O)cc2)cc1 (configuration not stated) | inactive | -11.3 | 
Cc1ncsc1C(=O)NCc1ccc(N2CCCC2=O)cc1 | 2.59 µM (active) |  | 
CCOc1ccccc1NC(=O)Cn1c(=O)oc2cc(Cl)ccc21 | inactive | 6.12 | 
OCc1nc2ccccc2n1CC(O)Cn1ccc2ccccc21 (configuration not stated) | inactive |  | 
CC(C)Cn1c(=O)c2sccc2n2c(CCCC(=O)NC3CCN(Cc4ccccc4)CC3)nnc12 | inactive | 6.76 | 
Cc1cccc(NC(=O)C2CCCN2C(=O)Oc2ccccc2)c1 (configuration not stated) | inactive | -1.72 | 
Cc1ccc(-c2csc3nc[nH]c(=O)c23)cc1C | inactive | -18.4 | 
Cc1c(C(=O)NCC2COc3ccccc3O2)oc2ccc(S(=O)(=O)N3CC(C)CC(C)C3)cc12 (configuration not stated) | inactive | 0.959 | 
Cc1ccc(S(=O)(=O)NNC(=O)c2csnn2)cc1 | inactive |  | 
CN(C)c1ccc(C(=O)N2CCCC(CCC(=O)N3CCN(c4ccccn4)CC3)C2)cc1 (configuration not stated) | inactive | -25.3 | 
O=C(Nc1ccc(Cl)c(S(=O)(=O)N2CCOCC2)c1)c1ccc2c(c1)OCCO2 | inactive | 19.2 | 
CCN(CC)CC(=O)N1c2ccccc2Oc2c(c(=O)n(C)c(=O)n2C)C1c1cccc([N+](=O)[O-])c1 (configuration not stated) | inactive | 16 | 
Cn1c(=O)c2sccc2n2c(CCCC(=O)NCc3ccco3)nnc12 | inactive | -10.3 | 
CCC(C)Sc1ccc(-c2nc3ccc(C)cn3c2NC2CCCCC2)cc1 (configuration not stated) | inactive | -1.01 | 
CCCOc1ccc(C2NC(=O)CCC2[N+](=O)[O-])cc1 (configuration not stated) | inactive | -7.92 | 
COc1ccc(CC(=O)OCC(=O)N2N=C(c3ccccc3)CC2c2ccc(OC)cc2)cc1 (configuration not stated) | inactive | 9.3 | 
CN(C)C(=O)C(OC(=O)c1ccc2ccccc2n1)c1ccccc1 (configuration not stated) | inactive | 16.5 | 
COc1ccc(CN(CC2CCC(C(=O)O)CC2)C(=S)Nc2cc(C)cc(C)c2)cc1 (configuration not stated) | inactive | -1.54 | 
Cc1cccc(C)c1NC(=S)N(CCN(C)C)Cc1cccs1 | inactive | -10.3 | 
CC1CCCCN1S(=O)(=O)c1ccc2c(c1)CCN2C(=O)C1CCC1 (configuration not stated) | inactive | 0.0968 | 
CC(NC(=O)CN(c1ccc(Br)cc1)S(C)(=O)=O)c1ccccc1 (configuration not stated) | inactive | 6.99 | 
CCOc1ccccc1Oc1nc(-c2ccccc2O)nc2ccccc12 | inactive | 16.3 | 

Compound | Potency | cell number change [%] | outcome
O=C(NCCN1CCOCC1)c1cccc(S(=O)(=O)N2CCCC2)c1 | inactive | 2.89 | 
O=CC1=C(N2CCOCC2)/C(=C\c2ccccc2)CC1 | inactive | 1.5 | 
Cc1cc(N2CCN(S(=O)(=O)Cc3ccccc3)CC2)n2ncnc2n1 | inactive |  | 
O=C(CC(=O)N/N=C/c1ccc(Cl)cc1Cl)NCc1ccccc1 | inactive | -3.68 | 
COc1ccc(C(c2sc3nc(C)nn3c2O)N2CCc3ccccc3C2)cc1 (configuration not stated) | inactive |  | 
C[C@H](NC(=O)c1nc[nH]c1C(=O)N[C@@H](Cc1ccccc1)C(=O)OC(C)(C)C)C(=O)OCc1ccccc1 | 14.6 µM (active) | 26.3 | 
COc1ccc(C(=O)CSc2nnnn2Cc2ccccc2)cc1 | inactive | 14.6 | 
CC(C)(C)N(Cc1ccccc1)C(=O)COC(=O)c1ccc([N+](=O)[O-])o1 | 11.6 µM (active) | -25.7 | 
CC(=O)N1CC(C)Sc2ccc(S(=O)(=O)NCCc3ccc(C)cc3)cc21 (configuration not stated) | 6.51 µM (active) | -15.2 | 
CCN(CC)c1ccc(/C=C2/C(=O)ON=C2C)cc1 | 9.2 µM (active) | -20.6 | 
CCn1c(SCC(=O)Nc2ccc(C(C)=O)cc2)nnc1C1CC1 | inactive | 13.3 | 
S=C1NCCOCCOCCOCCNC(=S)N2CCOCCOCCN1CCOCCOCC2 | inactive | -2.24 | 
CCC(C)NC(=O)CSc1nc2ccccc2c(=O)n1CCCN1CCCCC1 (configuration not stated) | inactive | -2.07 | 
CCc1nc(SCC(=O)Nc2ccccc2)c2c(=O)n(C)c(=O)n(C)c2n1 | 7.31 µM (active) | -27.3 | 
CN1CCN(CC(=O)Nc2nc(-c3c[nH]c4ccccc34)cs2)CC1 | inactive | -11.4 | 
CC(C)(C)c1ccc(NC(=O)Nc2ccc3ccccc3n2)cc1 | inactive | 14.5 | 
O=C(O)c1ccc(NC(=O)c2cn(-c3ccccc3)nc2-c2cccc(Cl)c2)cc1 | inactive | 4.66 | 
CC(C)(C)c1ccc(C(=O)NC(=S)N2CCOCC2)cc1 |  | 8.33 | inactive [at 0.369 µM]
Cc1ccc(C)c(NC(=O)CN(C)C(=O)c2sccc2C)c1 | 4.61 µM (active) |  | 
CS(=O)(=O)N(CC(=O)N/N=C/c1ccco1)c1ccccc1Br | inactive | 2.71 | 
CC(=O)Nc1ccc(C(=O)Nc2nc(-c3ccccn3)cs2)cc1 | inactive |  | 
Cc1cccc(N2CCN(c3ccc(N4C(=O)CCCC4=O)cc3[N+](=O)[O-])CC2)c1C | inactive | 4.71 | 
CCC(=O)NC1(C(F)(F)F)C(=O)Nc2c1c(=O)n(C)c(=O)n2C (configuration not stated) | inactive | 7.51 | 
Cc1c(C(=O)NCc2ccc3c(c2)OCO3)oc2ccc(S(=O)(=O)N3CCCC3)cc12 | inactive | -21.4 | 
FC(F)(F)c1ccnc(N2CCN(Cc3cnc(-c4ccccc4)[nH]3)CC2)c1 | inactive | 15 | 

Compound | Potency | cell number change [%] | outcome
O=C(NN=C1C2CC3CC1CC(Cl)(C3)C2)c1ccccn1 | inactive | 10.9 | 
COc1ccc(N2C(=S)N=C(Nc3cccc(C)c3)C23CCCCC3)cc1 | inactive | -6.29 | 
Cc1ccc(OCC(=O)Nc2ccc(N3CCN(S(C)(=O)=O)CC3)cc2)cc1 | inactive | 18.1 | 
COCCNC(=O)CN(Cc1ccc(Cl)cc1)S(C)(=O)=O | 23.1 µM (active) | -6.66 | 
COc1ccc2c(c1)sc1nc(=O)ccn12 | inactive | 21.5 | 
COc1cc2[nH]c(=O)n(Cc3ccc(C(=O)N4CCC(N5CCCCC5)CC4)cc3)c(=O)c2cc1OC | 0.411 µM (active) | -3.59 | 
O=C(NCCN=C1NS(=O)(=O)c2ccccc21)c1ccncc1 | inactive | -9.37 | 
COc1ccc(NC(=O)CSCC(=O)N=c2sccn2C)cc1 | inactive | 23.3 | 
CC(C)CNS(=O)(=O)c1ccc(OCC(=O)Nc2ccc3c(c2)OCCO3)cc1 | inactive |  | 
CCOC(=O)c1c(NC(=O)COC(=O)Cn2c(C(F)(F)F)nc3ccccc32)sc(C)c1C | inactive | 2.48 | 
CC(C)C(C(=O)NCC1CCCO1)N(C(=O)CNS(=O)(=O)c1ccccc1)c1ccc(F)cc1 (configuration not stated) | inactive | 10.5 | 
COc1ccc(N2C(=S)NC3CS(=O)(=O)CC32)cc1 (configuration not stated) | inactive | 0.125 | 
CCOc1ccc(-n2c(SCC(=O)NCc3ccco3)nnc2-c2c[nH]c3ccccc23)cc1 | inactive |  | 
C/C(=N/Nc1ccc([N+](=O)[O-])cc1)c1c[nH]c2ccccc12 | 4.11 µM (active) | -24.9 | 
CCNC(=O)COc1ccc(/C=C2\COc3ccccc3C2=O)cc1OC | 3.66 µM (active) |  | 
COc1ccc(OC)c(CNC(=O)C(C)n2nc(C)c3c(C)n(-c4ccccc4)nc3c2=O)c1 (configuration not stated) | inactive | -28 | 
CCOC(=O)c1ccc(NC(=O)Cn2c(=O)oc3ccccc32)cc1 | inactive | 2.64 | 
CS(=O)(=O)c1cccc(C(=O)Nc2cccc(-c3nc4ccccc4[nH]3)c2)c1 | 7.31 µM (active) | -15 | 
Cc1ccc2c(c1)COc1c3ccc(C(=O)N4CCCCC4)cc3nn1-2 | inactive | -6.37 | 
Cc1ccccc1-n1nc2c(c1NC(=O)c1cccs1)CS(=O)(=O)C2 | inactive |  | 
COc1ccccc1CNC(=O)CCS(=O)(=O)c1ccc2c(c1)CC(C)N2C(=O)C1CC1 (configuration not stated) | inactive | -19.6 | 
O=c1cc(CN2CCOCC2)c2cc(Cl)c(O)cc2o1 | inactive | -11.3 | 
